# Reference: paper PMC7862700, “An all-to-all approach to the identification of sequence-specific readers for epigenetic DNA modifications on cytosine”
# Tests used:
# Experiment in all cases: DAPPL (digital affinity profiling via proximity ligation, sequencing); 10 mM Tris-HCl pH 7.5, 50 mM NaCl, 1 mM DTT, 4% glycerol, room temperature, 30 min; GST-TFs on glutathione beads, 16-mer random dsDNA library, 0.1% formaldehyde crosslink after washing; high values mean tight binding
# FEV = target: T1, FEV (Homo sapiens, UniProt Q99581 1-238); conditions: protein: recombinant; tags: N-terminal GST; dsDNA, one strand shown
# T1 sequence: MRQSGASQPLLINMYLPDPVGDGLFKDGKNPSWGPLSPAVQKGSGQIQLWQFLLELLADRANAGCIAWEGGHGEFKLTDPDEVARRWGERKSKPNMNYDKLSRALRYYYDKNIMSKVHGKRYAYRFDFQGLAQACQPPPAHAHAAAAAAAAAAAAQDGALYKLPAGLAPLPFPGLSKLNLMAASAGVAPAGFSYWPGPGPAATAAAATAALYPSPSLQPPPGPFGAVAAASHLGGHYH
# In short: (§1)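 Human transcription factors carrying a GST fusion were produced in yeast, bound to glutathione beads, tagged with DNA barcodes and pooled together with a tag-only sample. Each pool was held with 200 nmole of a random double-stranded 16-mer DNA library in Tris/NaCl/DTT/glycerol buffer for 30 min at room temperature, then washed, crosslinked in 0.1% formaldehyde, proximity-ligated with BsaI/T4 ligase (1 h, 37 °C), PCR-amplified and sequenced on an Illumina NextSeq500. Binding signal is the read frequency of each hexamer for a given factor divided by its frequency in the tag-only sample.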
# ETV5 = ETV5 (Homo sapiens, UniProt P41161 1-510); conditions: protein: recombinant; tags: N-terminal GST; dsDNA, one strand shown
# In short: as §1
# HSF1 = HSF1 (Homo sapiens, UniProt Q00613 1-529); conditions: protein: recombinant; tags: N-terminal GST; chain copies: 3; dsDNA, one strand shown
# In short: as §1
# SPIC = target: T2, SPIC (Homo sapiens, UniProt Q8N5J4 1-248); conditions: protein: recombinant; tags: N-terminal GST; dsDNA, one strand shown
# T2 sequence: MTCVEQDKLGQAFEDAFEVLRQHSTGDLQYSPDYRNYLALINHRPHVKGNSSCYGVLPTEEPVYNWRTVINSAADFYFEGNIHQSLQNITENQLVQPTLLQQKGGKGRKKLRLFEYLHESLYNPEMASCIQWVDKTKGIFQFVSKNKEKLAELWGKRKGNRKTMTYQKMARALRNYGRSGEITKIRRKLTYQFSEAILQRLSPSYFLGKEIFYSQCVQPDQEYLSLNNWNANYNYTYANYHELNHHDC
# In short: as §1
# ELF4 = ELF4 (Homo sapiens, UniProt Q99607 1-663); conditions: protein: recombinant; tags: N-terminal GST; dsDNA, one strand shown
# In short: as §1
# ELK4 = target: T3, ELK4 (Homo sapiens, UniProt P28324-2 1-405); conditions: protein: recombinant; tags: N-terminal GST; dsDNA, one strand shown
# T3 sequence: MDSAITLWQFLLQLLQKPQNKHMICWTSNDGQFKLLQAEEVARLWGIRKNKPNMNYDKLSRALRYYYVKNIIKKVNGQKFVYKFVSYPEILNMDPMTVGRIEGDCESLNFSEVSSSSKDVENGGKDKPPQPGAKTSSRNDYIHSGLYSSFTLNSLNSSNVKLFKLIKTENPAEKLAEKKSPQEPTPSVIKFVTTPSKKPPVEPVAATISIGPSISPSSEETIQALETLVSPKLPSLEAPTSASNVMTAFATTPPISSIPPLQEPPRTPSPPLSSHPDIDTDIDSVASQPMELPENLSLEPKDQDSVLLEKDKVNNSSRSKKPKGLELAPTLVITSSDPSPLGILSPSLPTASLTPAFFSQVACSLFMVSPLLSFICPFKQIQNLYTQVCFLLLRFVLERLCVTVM
# In short: as §1
# ETV2 = target: T4, ETV2 (Homo sapiens, UniProt O00321 1-342); conditions: protein: recombinant; tags: N-terminal GST; dsDNA, one strand shown
# T4 sequence: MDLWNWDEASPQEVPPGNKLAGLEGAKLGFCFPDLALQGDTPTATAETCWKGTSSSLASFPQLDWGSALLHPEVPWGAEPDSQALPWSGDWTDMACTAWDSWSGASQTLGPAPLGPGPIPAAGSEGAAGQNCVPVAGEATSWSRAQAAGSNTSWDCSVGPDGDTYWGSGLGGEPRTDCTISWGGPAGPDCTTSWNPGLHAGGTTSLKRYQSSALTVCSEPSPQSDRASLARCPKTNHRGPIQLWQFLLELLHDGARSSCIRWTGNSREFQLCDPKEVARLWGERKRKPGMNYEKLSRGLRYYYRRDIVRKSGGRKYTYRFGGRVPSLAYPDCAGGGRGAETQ
# In short: as §1
# ELF3 = target: T5, ELF3 (Homo sapiens, UniProt P78545 1-371); conditions: protein: recombinant; tags: N-terminal GST; dsDNA, one strand shown
# T5 sequence: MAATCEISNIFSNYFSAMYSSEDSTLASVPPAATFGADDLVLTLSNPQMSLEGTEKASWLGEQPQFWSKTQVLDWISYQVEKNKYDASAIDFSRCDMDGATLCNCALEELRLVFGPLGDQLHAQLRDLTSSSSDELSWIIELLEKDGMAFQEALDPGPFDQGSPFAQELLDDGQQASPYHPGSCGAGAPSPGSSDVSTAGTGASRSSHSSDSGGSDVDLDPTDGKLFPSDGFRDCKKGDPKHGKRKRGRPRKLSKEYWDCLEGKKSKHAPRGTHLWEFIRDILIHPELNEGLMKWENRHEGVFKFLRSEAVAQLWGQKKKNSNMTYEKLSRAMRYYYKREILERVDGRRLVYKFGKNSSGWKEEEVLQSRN
# In short: as §1
# CRX = CRX (Homo sapiens, UniProt O43186 1-299); conditions: protein: recombinant; tags: N-terminal GST; dsDNA, one strand shown
# In short: as §1
# Sequence of CRX (O43186 whole entry): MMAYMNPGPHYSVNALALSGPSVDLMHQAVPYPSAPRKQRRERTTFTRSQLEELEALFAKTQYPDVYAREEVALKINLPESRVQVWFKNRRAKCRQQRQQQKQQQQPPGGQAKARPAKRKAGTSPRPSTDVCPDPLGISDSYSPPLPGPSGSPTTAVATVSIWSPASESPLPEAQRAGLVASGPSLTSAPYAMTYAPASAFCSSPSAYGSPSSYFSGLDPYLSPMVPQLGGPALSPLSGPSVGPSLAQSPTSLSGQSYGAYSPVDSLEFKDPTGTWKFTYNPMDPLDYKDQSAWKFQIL
# Sequence of ETV5 (P41161 whole entry): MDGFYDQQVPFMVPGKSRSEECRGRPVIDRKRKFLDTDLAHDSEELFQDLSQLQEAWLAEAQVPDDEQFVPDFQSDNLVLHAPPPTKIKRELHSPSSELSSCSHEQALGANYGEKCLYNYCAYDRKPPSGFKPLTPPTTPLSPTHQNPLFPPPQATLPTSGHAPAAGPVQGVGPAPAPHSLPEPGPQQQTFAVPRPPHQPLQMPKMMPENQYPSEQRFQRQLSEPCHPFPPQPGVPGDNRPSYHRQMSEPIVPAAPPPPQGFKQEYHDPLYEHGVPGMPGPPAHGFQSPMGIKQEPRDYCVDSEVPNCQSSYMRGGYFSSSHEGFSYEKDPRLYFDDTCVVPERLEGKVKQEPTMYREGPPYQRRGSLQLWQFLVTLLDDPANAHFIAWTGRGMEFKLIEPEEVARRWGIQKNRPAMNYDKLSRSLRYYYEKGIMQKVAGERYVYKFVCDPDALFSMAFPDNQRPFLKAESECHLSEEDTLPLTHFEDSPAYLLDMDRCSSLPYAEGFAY
# Sequence of ELF4 (Q99607 whole entry): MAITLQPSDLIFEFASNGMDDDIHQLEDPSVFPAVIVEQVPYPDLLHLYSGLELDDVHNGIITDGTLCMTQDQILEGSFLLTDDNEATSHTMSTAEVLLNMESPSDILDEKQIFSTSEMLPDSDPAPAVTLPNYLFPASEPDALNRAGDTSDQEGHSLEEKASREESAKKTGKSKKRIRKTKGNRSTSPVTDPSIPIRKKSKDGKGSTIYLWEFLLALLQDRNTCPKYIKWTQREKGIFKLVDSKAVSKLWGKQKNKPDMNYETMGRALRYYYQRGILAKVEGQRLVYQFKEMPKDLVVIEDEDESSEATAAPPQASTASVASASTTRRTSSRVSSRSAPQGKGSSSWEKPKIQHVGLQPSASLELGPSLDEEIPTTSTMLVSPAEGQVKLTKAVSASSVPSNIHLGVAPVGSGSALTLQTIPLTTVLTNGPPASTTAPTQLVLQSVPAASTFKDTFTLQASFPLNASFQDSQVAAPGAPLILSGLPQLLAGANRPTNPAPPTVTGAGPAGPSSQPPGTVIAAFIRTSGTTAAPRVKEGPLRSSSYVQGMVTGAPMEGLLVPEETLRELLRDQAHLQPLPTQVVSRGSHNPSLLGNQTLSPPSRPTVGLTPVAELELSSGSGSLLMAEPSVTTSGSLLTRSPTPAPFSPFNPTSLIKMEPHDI
# Sequence of HSF1 (Q00613 whole entry): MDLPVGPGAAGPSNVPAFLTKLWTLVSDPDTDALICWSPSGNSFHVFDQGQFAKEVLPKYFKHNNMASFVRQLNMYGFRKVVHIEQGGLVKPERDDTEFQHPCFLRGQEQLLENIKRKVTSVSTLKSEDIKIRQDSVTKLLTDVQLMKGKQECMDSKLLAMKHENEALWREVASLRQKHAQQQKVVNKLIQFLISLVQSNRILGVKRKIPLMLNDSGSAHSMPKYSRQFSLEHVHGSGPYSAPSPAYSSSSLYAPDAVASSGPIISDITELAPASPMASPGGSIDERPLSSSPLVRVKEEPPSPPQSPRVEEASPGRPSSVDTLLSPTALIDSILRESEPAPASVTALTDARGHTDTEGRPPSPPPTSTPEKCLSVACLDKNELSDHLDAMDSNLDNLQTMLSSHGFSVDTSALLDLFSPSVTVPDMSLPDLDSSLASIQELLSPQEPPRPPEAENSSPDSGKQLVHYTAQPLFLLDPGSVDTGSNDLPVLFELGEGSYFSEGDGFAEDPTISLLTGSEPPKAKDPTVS
sequence,measurement,setting,value
TACTAT,binding signal,FEV,"1.31 fold enrichment (6-mer frequency, TF over GST control)"
same,binding signal,ETV5,"1.31 fold enrichment (6-mer frequency, TF over GST control)"
same,binding signal,HSF1,"1.37 fold enrichment (6-mer frequency, TF over GST control)"
same,binding signal,SPIC,"1.45 fold enrichment (6-mer frequency, TF over GST control)"
same,binding signal,ELF4,"1.35 fold enrichment (6-mer frequency, TF over GST control)"
same,binding signal,ELK4,"1.33 fold enrichment (6-mer frequency, TF over GST control)"
same,binding signal,ETV2,"1.4 fold enrichment (6-mer frequency, TF over GST control)"
same,binding signal,ELF3,"1.2 fold enrichment (6-mer frequency, TF over GST control)"
same,binding signal,CRX,"1.48 fold enrichment (6-mer frequency, TF over GST control)"
